# From PubChem BioAssay AID743395 (Broad Institute, 2014)
# Screen size: about 1,200 compounds; about 480 (40%) were called active. So high a share suggests a set chosen from earlier hits. A selection follows. Measured potencies and affinities stand elsewhere. Values without a mark were called inactive. How the calls were made is not given here.
# Test: HepG2 cell cytotoxicity, dose response, cytotoxicity control, CellTiter-Glo luminescence, cherry-pick, set 2 (AID 743395);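 further: 0% = neutral control wells and -100% = positive control wells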
# Conditions: HepG2 viability, CellTiter-Glo ATP luminescence, 72 h; series mostly up to 26 µM; activity change, negative = cytotoxicity: at the top concentration
row,Structure (SMILES),"activity change, negative = cytotoxicity"
1,COc1ccc(CCC(=O)N2CCN(S(=O)(=O)c3ccc(OC(F)(F)F)cc3)CC2)cc1,-3.96%
2,CS(=O)(=O)N1CC(=O)N2[C@H](C1)[C@H](c1ccc(C#Cc3ccc(F)cc3)cc1)[C@@H]2CO,9.48%
3,CCS(=O)(=O)N1CC(=O)N2[C@H](CO)[C@@H](c3ccc(C#CCC(C)C)cc3)[C@@H]2C1,-5.68%
4,CCS(=O)(=O)N1CC(=O)N2[C@H](C1)[C@@H](c1ccc(C#CCC(C)C)cc1)[C@@H]2CO,5.82%
5,COc1ccccc1N1CCN(/N=C/C=C\c2ccccc2[N+](=O)[O-])CC1,-6.14%
6,COc1cc(SC)ccc1C(=O)N1CCN(c2ccccc2OC)CC1,-19.4%
7,Cc1ccc(C(=O)NCC(=O)OCC(=O)NC(C)c2ccccc2)s1 (configuration not stated),1.29%
8,C[C@@H]1CN([C@@H](C)CO)C(=O)Cc2cc(N(C)C)ccc2O[C@@H]1CN(C)Cc1ccccc1,11%
9,C[C@H]1CCCCO[C@H](CN(C)C(=O)Cc2ccccc2)[C@@H](C)CN([C@@H](C)CO)C(=O)c2cc(N(C)C)ccc2O1,17.5%
10,C[C@@H]1CN([C@@H](C)CO)C(=O)Cc2cc(NC(=O)Nc3ccc(C(F)(F)F)cc3)ccc2O[C@H]1CN(C)C(=O)Nc1ccccc1,1.88%
11,C[C@@H]1CN([C@H](C)CO)C(=O)c2cc(NC(=O)Cc3cn(C)c4ccccc34)ccc2O[C@@H]1CN(C)Cc1ccc(Cl)c(Cl)c1,-4.98% [at 23.5 µM]
12,C[C@H](CO)N1C[C@H](C)[C@H](CN(C)Cc2ccc(Cl)c(Cl)c2)Oc2ccc(NC(=O)C3CCCCC3)cc2CC1=O,-6.82%
13,C[C@@H]1CN([C@@H](C)CO)C(=O)c2cc(NC(=O)Nc3cccc4ccccc34)ccc2O[C@@H](C)CCCCO[C@@H]1CN(C)Cc1ccc2c(c1)OCO2,-26.5%
14,C[C@@H]1CN([C@@H](C)CO)C(=O)c2cccc(NC(=O)Nc3ccc4c(c3)OCO4)c2O[C@H]1CN(C)S(=O)(=O)c1ccccc1,-9.43%
15,CCNC(=O)C1CCCN(C(=O)c2cc(F)ccc2C)CC1 (configuration not stated),-0.235%
16,CCNC(=O)C1(C)CCN(C(=O)c2cc(F)ccc2C)C1 (configuration not stated),-6.93%
17,Cc1cccc(CC(=O)Nc2cccnc2)c1,-1.85%
18,CN1c2ccc(-c3ccc(C#N)cc3)cc2[C@H]2[C@H](CCN2S(=O)(=O)c2cccc(F)c2)[C@H]1CO,-16.1%
19,CN1c2ccc(-c3ccc(C#N)cc3)cc2[C@H]2[C@H](CCN2S(=O)(=O)c2cccc(F)c2)[C@@H]1CO,-0.956%
20,O=C(O)C1=C[C@@H](O)[C@@H](O)[C@H](O)C1,-13.4%
21,COc1ccc(C(=O)c2cc(OC)c(OC)c(OC)c2)cc1OC,7.79%
22,COc1ccc(C(=O)Nc2ccccc2C(=O)Nc2ccccc2)cc1,-24.1%

row,Structure (SMILES),"activity change, negative = cytotoxicity"
1,CCOCCOC(=O)COC(=O)c1ccccc1NC(=O)c1ccccc1,-0.163%
2,Cc1nc(NCc2cccnc2)c2c3c(sc2n1)CCCC3,-5.3%
3,COc1ccc(-c2cc(=O)c3c(O)cc(O)cc3o2)cc1,-9.33%
4,O=C1NC(=Nc2cccnc2)S/C1=C/c1ccc(F)cc1,-14.8%
5,Cn1cccc1/C=C1\SC(=Nc2ccc(O)cc2)NC1=O,-16.7%
6,C=CC[C@@H](CC(=O)N(CCO)Cc1ccccc1)C(=O)N[C@H](COC(=O)[C@H](CC=C)CC(=O)OC(C)(C)C)Cc1c[nH]c2ccccc12,-12.6%
7,O=C(Nc1cc(F)ccc1F)N1CC(=O)N2[C@@H](CO)[C@H](c3ccc(C#CC4CCCCC4)cc3)[C@@H]2C1,-6.48%
8,CCCNC(=O)N1[C@H](C#N)[C@H](c2ccc(C#Cc3ccc(F)cc3)cc2)[C@@H]1CO,-23.9%
9,CC(C)CC#Cc1ccc([C@H]2[C@H](CO)N3C(=O)CN(C(=O)Nc4cc(F)ccc4F)C[C@@H]23)cc1,-9.28%
10,CCCC#Cc1ccc([C@H]2[C@H](CO)N3C(=O)CN(C(=O)Nc4cc(F)ccc4F)C[C@@H]23)cc1,-5.13%
11,Cc1ccc(-c2cccc(CN3CCN(C(C)C)C(CCO)C3)c2)o1 (configuration not stated),-17.7%
12,COc1cc(-c2noc(C)c2C#Cc2ccsc2)cc(OC)c1OC,-17.5%
13,COc1cc(-c2noc(C)c2C#Cc2ccccn2)cc(OC)c1OC,-16.2%
14,O=C(CCC(=O)N1CCOc2ccc(Cl)cc21)N1CCN(c2ccccn2)CC1,2.93%
15,CCN1CCCC(OC(=O)c2cc(-c3ccccc3Cl)nc3ccccc23)C1 (configuration not stated),-10.8%
16,CCOc1ccc(-c2cc(C(=O)N/N=C/c3ccc(O)cc3)c3ccccc3n2)cc1,-21.9%
17,COC(=O)Cc1c(O)ccn(Cc2ccc(Cl)c(Cl)c2)c1=O,-16.8%
18,CN1C(=O)c2cc(NC(=O)c3ccc(Cl)cc3)ccc2OC[C@@H]2O[C@H](CC(=O)NCc3cccc(F)c3)CC[C@H]21,18.6%
19,CCN(CC(=O)Nc1ccc(NC(C)=O)cc1)C(=O)c1ccc(N2CCC(C)CC2)c([N+](=O)[O-])c1,-18.6%
20,Cc1c(CCC(=O)O)c(=O)oc2c(C)c(OCc3ccccc3Cl)ccc12,5.78%
21,COc1ccc(C(C)=O)cc1CS(=O)(=O)CC(=O)NCCc1c[nH]c2ccccc12,-4.03%
22,O=C(CN(Cc1ccco1)Cc1ccco1)Nc1cc(S(=O)(=O)N2CCCCC2)ccc1Cl,13.7%

row,Structure (SMILES),"activity change, negative = cytotoxicity"
1,Cc1c(OCC(=O)NCCN2CCOCC2)ccc2c3c(c(=O)oc12)CCC3,-6.09%
2,Oc1cc2c(cc1O)C(c1ccccc1)CNCC2 (configuration not stated),0.38%
3,COc1ccc(OC)c(C2CC(c3ccccc3)=NN2C(=S)Nc2ccccc2)c1 (configuration not stated),-20.7%
4,CCOc1ccc(N(CC)C(=O)COc2cc(=O)n(C)c3ccccc23)cc1,11.3%
5,CCOC(=O)c1c(C)[nH]c(C)c1C(=O)COC(=O)c1ccc([N+](=O)[O-])s1,-18.1%
6,C/C=C/c1ccc([C@H]2[C@@H](CO)N(C(=O)COC)[C@@H]2CNC(=O)CC)cc1,-0.817% [at 23.5 µM]
7,Cc1cc(/C=N/NC(N)=S)c(O)c(/C=N/NC(N)=S)c1,-18%
8,Cc1cc2c(cc1C)C(c1ccccc1OC(C)C)CC(=O)N2 (configuration not stated),-16.4%
9,O=C(Nc1ccccc1)c1nc[nH]c1C(=O)Nc1ccccc1F,-20.8%
10,CN(CC(=O)Nc1cccc(S(=O)(=O)N2CCCC2)c1)CC(=O)Nc1ccc(F)c(F)c1F,-10.9%
11,COc1cccc(-c2cccc(-c3nc(C(=O)NCC(F)(F)F)cc4c3[C@H](CCO)N([S@@](=O)C(C)(C)C)C4)c2)c1,-28.3%
12,N#Cc1nc(NCC(F)F)nc(Nc2cc(F)cc(F)c2)n1,-8.63%
13,COCCCNc1nnc(Cc2ccc(Cl)cc2)c(=O)[nH]1,-22%
14,O=C(CN1CCN(S(=O)(=O)c2ccccc2)CC1)Nc1ccccc1Cl,-11.1%
15,N#CCC(=O)N/N=C/c1cn(Cc2cccc3ccccc23)c2ccccc12,5.87%
16,COc1ccc2oc(C(=O)N3CCN(C(=O)c4ccco4)CC3)c(C)c2c1,-4.08%
17,COc1ccc(NC(=O)c2ccc(NC(=O)c3nc4nccc(C)n4n3)cc2)cc1,-15.4%
18,CCCc1nc2ccccc2c(C(=O)OCC(=O)NCc2ccc3c(c2)OCO3)c1CC,-28.8%
19,COc1ccc(CC(=O)Nc2nccs2)cc1S(=O)(=O)N1CCOCC1,-8.61%
20,Cc1ccc(S(=O)(=O)N2CCOCC2)cc1NC(=O)COC(=O)c1ccc(Cl)nc1,4.96%
21,Cc1ccc(S(=O)(=O)N(C)C[C@@H]2OCCCC[C@@H](C)Oc3ccc(NS(=O)(=O)c4ccc(Cl)cc4)cc3C(=O)N([C@@H](C)CO)C[C@@H]2C)cc1,-3.66%
22,COc1ccc(S(=O)(=O)Nc2ccc3c(c2)C(=O)N([C@H](C)CO)C[C@@H](C)[C@@H](CN(C)Cc2ccc(C(F)(F)F)cc2)O3)cc1,-4.66%

row,Structure (SMILES),"activity change, negative = cytotoxicity"
1,C[C@H](CO)N1C[C@H](C)[C@H](CN(C)C(=O)NC2CCCCC2)Oc2ncc(-c3cc4ccccc4o3)cc2C1=O,-3.27%
2,COc1ccc(S(=O)(=O)Nc2ccc3c(c2)C(=O)N([C@@H](C)CO)C[C@@H](C)[C@H](CN(C)Cc2ccc(Oc4ccccc4)cc2)O3)cc1,14%
3,C[C@@H]1CN([C@H](C)CO)C(=O)c2cc(NC(=O)Cc3ccccc3)ccc2O[C@@H]1CN(C)S(C)(=O)=O,6.51% [at 23.5 µM]
4,Cc1ccc(S(=O)(=O)Nc2ccc3c(c2)C(=O)N([C@@H](C)CO)C[C@H](C)[C@H](CN(C)S(=O)(=O)c2ccc(C)cc2)OCCCC[C@@H](C)O3)cc1,-3.79% [at 23.5 µM]
5,N#C[C@@H]1[C@H](c2ccc(-c3cccc(F)c3)cc2)[C@H](CO)N1C(=O)NC1CCCC1,-16.6%
6,CCCNC(=O)N1[C@H](CO)[C@@H](c2ccc(C3=CCCC3)cc2)[C@@H]1CN(C)C(C)=O,7.91%
7,CCOc1ccccc1N1CCN(C(=O)c2cc3ccccc3cc2OC)CC1,-16.5%
8,Cc1nn(C)c(C)c1/C=C/C(=O)O,-1.57%
9,COc1cc(/C=C/C(=O)O)cc(S(=O)(=O)Nc2ccc3cn[nH]c3c2)c1OC,1.05%
10,COc1ccc(C)cc1NC(=O)CNC(c1ccccc1)c1ccc(C)cc1 (configuration not stated),8.87%
11,O=C(CSC1=NNC(c2ccccn2)S1)Nc1ccccc1 (configuration not stated),-4.35%
12,CN(C)S(=O)(=O)c1ccc2c(c1)/C(=C/c1cc3c([nH]1)CCCC3)C(=O)N2,-13%
13,CN(c1ccc(O)cc1)c1nc(-c2cccs2)cs1,-12.2%
14,COC(=O)Cn1c(=NC(=O)c2cc(-c3cccs3)nc3ccccc23)sc2cc(S(N)(=O)=O)ccc21,-5.09%
15,C=CCN=c1scc(C)n1/N=C/c1ccc(O)c(O)c1,-26.3%
16,COCOc1cccc(CN2CCC(C)(Oc3cccc(C#N)c3)C2)c1 (configuration not stated),-17.5%
17,O=C(NCc1cccs1)c1cc(-c2ccccc2)nn1CC1CC(c2cccc([N+](=O)[O-])c2)=NO1 (configuration not stated),-7.8%
18,C=CCN1C(=O)/C(=C/C=C2/N(CC)c3ccc(S(=O)(=O)N(C)C)cc3N2CC)SC1=S,-19.1%
19,CCOc1ccc(Cl)cc1C1=CC(=O)C[C@H](c2ccc(OC)cc2)C1,-6.55%
20,COc1ccc2c(c1)C(=O)CC(c1ccc3c(c1)OCCO3)O2 (configuration not stated),-9.83%
21,COc1ccc(C2CN=NC23CCc2ccccc2C3=O)cc1 (configuration not stated),-5.59%
